“And” between values parts separate entries of the source, which are not always exact repeats. Equal entries are not always repeated. The whole screen tested about 59,000 compounds, of which about 1,500 (2.5%) were called active. Not shown: some 10% with an inconclusive outcome. The call rests on the fitted dose curve; in most records, active means well fitted inhibition curve with a large enough effect; inconclusive means small, poorly fitted or top-dose-only effect; inactive means flat fitted curve, though single readings scatter. The full list was thinned out, with actives kept by preference. Some compounds were tested as several samples or in several runs, with calls that do not always agree.
Target: N-terminal Xaa-Pro-Lys N-methyltransferase 1 (Homo sapiens) (UniProt Q9BV86)
Experiment: Primary qHTS for Inhibitors of N-terminal methyltransferase 1 (NTMT1): MTaseGlo Assay; further: nearly all actives have a fitted effect of over 65% in size
Conditions: NTMT1 MTase-Glo SAH luminescence, purified enzyme; series mostly up to 114 µM; activity change, negative = inhibition: at the top concentration
Excerpt: Assay Submitter (PI): Rong Huang Ph.D.
Purdue University, West Lafayette, IN 47907
The N-terminal methytransferase 1 is the first methyltransferase that methylates protein alpha-N-amines and plays an important role in regulating cell mitosis, chromatin interactions and DNA repair. It is observed to be over-expressed in various cancer patient tissues like malignant melanoma and colorectal cancer tissues. Knockdown of NTMT1 in cancer cells causes cell mitotic defects and enhances sensitivity to DNA damaging chemotherapeutics. […] These critical cellular processes in which NTMT1 is implicated, coupled with emerging links to cellular dysfunction, strengthen the inference that NTMT1 is a compelling novel anticancer target. Progress have been made in understanding the molecular properties of NTMT1 and the biological consequences of protein alpha-N-terminal methylation, but there are no specific small molecule probes available for NTMT1 to fully characterize its MTase activity. To address this unmet need, a panel of assay is created and established to enable quantitative high-throughput screening (qHTS) for novel, potent, and selective small molecule NTMT1 inhibitors. Two orthogonal qHTS that use different reagents (ThioGlo vs. MTaseGlo) are developed for primary robotic screening against the NCATS chemical library of more than 400,000 small molecules. Identified inhibitors are reacquired, validated, and further characterized.
MTaseGlo Assay is a luminescence screen that measure the activity of methyltransferases based on the reaction product S-adenosyl homocysteine (SAH). The substrate SAM is converted to SAH upon enzyme activation. MTase-Glo reagent and detection solution convert SAH to ATP and measure the light from the luciferase reaction.
Materials: NTMT1 enzyme, substrate SPKRIA, control peptide RCC1-6 is provided by the Huang laboratory.
SEQUENCE No. (e.g., 1, 2, 3, etc.); […] (e.g., Cells, Incubation, Reagent, etc.); VALUE; DESCRIPTION
1; Enzyme; 3 uL; Dispense enzyme mixture (final concentrations of 125 nM NTMT1 and 100 uM SAM) into Greiner 1536-well white / solid bottom assay plate (Greiner Bio One, Monroe, NC).
2; Compounds; 23 nL; Compounds and controls were transferred via a Kalypsys Pin Tool (Wako USA) equipped with a 1536-slotted pin array (Wako Automation, Richmond, VA)
3; Incubation; 15 min; Incubate at room temperature
4; Substrate; 1 uL; Dispense 1 uL of substrate at final concentration of 1 uM. Buffer solution was dispensed in control wells. The assay plate was covered with metal lids.
5; Incubation; 30 min; Incubate at room temperature, protected from lights.
6; Reagent; 1 uL; Dispensed 5x MTase-Glo detection reagent (R) into the assay plate. The plate was covered with metal lids.
7; Incubation; 30 min; Incubate the assay plates at room temperature in the dark to allow for SAH to be converted to ADP.
8; Reagent; 5 uL; Dispense 5 uL of 1x MTase-Glo Detection Solution (R) to allow for ADP to be converted to ATP which was then detected with a luciferase reaction.
9; Centrifuge; 15 sec; Centrifuge the assay plate for 15 seconds at 1000 RPM.
10; Incubation; 30 min; Assay plates were incubation at room temperature in the dark.
11; Detection; Luminescence; Plates were read on ViewLux detector (PerkinElmer). Data were normalized to no-enzyme (0% activity) and no-inhibitor (DMSO; 100%) controls, and the resulting percent inhibition data were fitted to a 4-parameter Hill equation using GraphPad Prism.
Potency means the concentration at half of the fitted maximal effect.

Chain of N-terminal Xaa-Pro-Lys N-methyltransferase 1 (Homo sapiens) (Q9BV86 whole entry, looked up): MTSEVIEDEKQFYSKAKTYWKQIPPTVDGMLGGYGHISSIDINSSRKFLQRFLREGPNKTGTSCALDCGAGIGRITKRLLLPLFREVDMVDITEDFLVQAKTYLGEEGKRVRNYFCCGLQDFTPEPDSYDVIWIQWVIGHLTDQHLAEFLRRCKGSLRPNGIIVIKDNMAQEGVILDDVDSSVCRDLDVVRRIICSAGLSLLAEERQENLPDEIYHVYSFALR

| SMILES | activity change, negative = inhibition | Potency |
| --- | --- | --- |
| CCn1c(=O)c2cc(C(=O)NCCc3ccc(Cl)cc3)sc2c2ccccc21 | 4.04% (inactive) | – |
| O=C(OCC#CCSc1nnc(-c2ccco2)o1)c1ccc(F)cc1 | -0.0729% (inactive) | – |
| NC(=O)C1CCN(c2ncc(-c3ccc(Cl)cc3)s2)CC1 | 4.39% (inactive) | – |
| O=C(NCc1ccc(Cl)c(Cl)c1)Nc1nnc(-c2ccncc2)s1 | -20.2% (inactive) | – |
| Cc1cccc(C(=O)Nc2ccc(S(=O)(=O)N3CCCCC3c3cccnc3)cc2)c1 (stereo unspecified) | -6.08% (inactive) | – |
| N#CN1CCC(NS(=O)(=O)c2cccc(F)c2)C1 (stereo unspecified) | 0.651% [at 57.5 µM] (inactive) | – |
| COc1ccc(Cn2ccn(CC(=O)Nc3cc(C)ccc3C)c(=O)c2=O)cc1 | – | 79.4 µM (active) |
| O=C1COc2cc([S+](=O)([O-])Nc3ccc(Cl)c(Cl)c3)c(Cl)cc2N1 | -15.7% [at 57.5 µM] (inactive) | – |
| Cc1ccccc1-c1ccc(NC(=O)c2cccs2)cn1 | -4.12% (inactive) | – |
| CC(C)(O)c1ccccc1CC[C@H](SCC1(CC(=O)O)CC1)c1cccc(/C=C/c2ccc3ccc(Cl)cc3n2)c1 | 1.1% (inactive) | – |
| Cc1ccc2nc3sc(C(=O)NCCc4cccnc4)cc3cc2c1 | 1.58% [at 57.5 µM] (inactive) | – |
| Cc1cnc(-c2ccccc2C(C)C)nc1NCC1CCN(C)CC1 | 2.15% [at 57.5 µM] (inactive) | – |
| NNc1nnc(NN)c2ccccc12 | – | 22.4 µM (active) |
| CCOc1ccc(CCNC(=O)c2cc3ccccc3n2Cc2ccc(Cl)c(F)c2)cc1OCC | 5.24% (inactive) | – |
| CN(C)c1ccc(C(=O)NCC(=O)OC(C(=O)Nc2cc(C(F)(F)F)ccc2Cl)c2ccccc2)cc1 (stereo unspecified) | 6.51% [at 57.5 µM] (inactive) | – |
| CN(C)[S+](=O)([O-])c1ccc(-c2ccc(=O)n(CC(=O)NCCc3ccccc3)n2)cc1 | 4.09% (inactive) | – |
| CCOc1ccccc1C(=O)Nc1ccc(S(=O)(=O)N2CCCCC2c2cccnc2)cc1 (stereo unspecified) | – | 79.4 µM (active) |
| CCN(CC)CCNc1ncnc2c1cnn2-c1cc(Cl)ccc1C | -7.62% (inactive) | – |
| FC(F)(F)c1cccc(N2CCN(C(=S)Nc3ccncc3)CC2)c1 | -12.1% (inactive) | – |
| N#Cc1ccccc1CNc1nc2ncc(Br)cc2[nH]1 | 11.6% (inactive) | – |
| O=C(Nc1cc(Cc2ccccc2)ccn1)c1ccc(-c2cccc([N+](=O)[O-])c2)o1 | 9.38% (inactive) | – |
| N#Cc1ccc(OC2=NS(=O)(=O)c3ccccc32)cc1 | 11.6% (inactive) | – |
| Fc1ccccc1-c1ccc(Nc2nc(-c3ccncc3)nc3ccccc23)cc1F | -11.3% [at 57.5 µM] (inactive) | – |

| SMILES | activity change, negative = inhibition | Potency |
| --- | --- | --- |
| Cc1ccc(S(=O)(=O)NC(N)=NCCC[C@@H](NC(=O)CNC(=O)c2ccccc2)C(=O)Nc2cc(C(F)(F)F)ccc2Cl)cc1 | 2.85% (inactive) | – |
| FC(F)(F)c1cc(Cl)cc(-c2ccc(CNc3nc(-c4ccccc4C(F)(F)F)nc4ccccc34)cc2)c1 | 19.9% (inactive) | – |
| COC(=O)c1cccc(Cn2nnc3sc4c(c3c2=O)CCC(C(C)(C)C)C4)c1 (stereo unspecified) | 7.12% (inactive) | – |
| COc1ccc(C2Nc3cccc(OC)c3C(=O)N2Cc2ccccc2)cc1COc1ccc(NC(C)=O)cc1 (stereo unspecified) | 15.3% (inactive) | – |
| O=S(=O)(NCCCCCCNS(=O)(=O)c1c(F)cccc1F)c1ccc2c(c1)OCCO2 | 8.56% (inactive) | – |
| Cc1ccc(S(=O)(=O)Nc2ccccc2C(=O)Nc2ncc(-c3ccccc3)s2)cc1 | 19.6% (inactive) | – |
| O=C(Nc1nnc(-c2ccncc2)s1)Nc1cc(C(F)(F)F)ccc1F | 4.26% (inactive) | – |
| Cc1nc(-c2ccccc2C(C)C)nc(NCc2ccc(-c3cccnc3)cc2)c1C | 6.7% [at 57.5 µM] (inactive) | – |
| CC(C)(C)c1nc(-c2cccc(NS(=O)(=O)c3c(F)cccc3F)c2F)c(-c2ccnc(N)n2)s1 | – | inactive and 39.8 µM (active) |
| CCOC(=O)C1CCN(C(=O)C(C)(C)NC(=O)Nc2ccc(F)c(F)c2)CC1 | 15.5% (inactive) | – |
| O=C(Nc1ccc(-c2ccc(Cl)c(Cl)c2)cc1)C1=C(O)c2ccccc2S(=O)(=O)N1 | -13.1% [at 57.5 µM] (inactive) | – |
| COc1ccc(CC(=O)Nc2ccc(-c3nc4ccccc4s3)c(C)c2)cc1 | 1.27% (inactive) | – |
| O=C(Nc1ccc([S+](=O)([O-])Nc2nccs2)cc1)c1ccn[nH]1 | 0.211% [at 57.5 µM] (inactive) | – |
| COc1ccc2c(c1)Cc1sc(NC(=O)c3ccccc3Br)nc1-2 | – | 50.1 µM (active) |
| Nc1ncnc2c1c(I)cn2[C@@H]1C[C@H](N)[C@@H](O)[C@H]1O | – | 2.51 µM (active) |
| OCc1cnc(SCc2ccc(F)cc2)n1Cc1ccc(F)cc1 | – | 89.1 µM (active) |
| COc1ccc(C(CC(=O)N2CC(C)CC(C)C2)c2c(O)cc(OC)cc2OC)cc1 (stereo unspecified) | -7.84% [at 228 µM] (inactive) | – |
| CN(C)C/C=C/C(=O)Nc1ccc(C(=O)N2CCC[C@@H](Nc3ncc(Cl)c(-c4c[nH]c5ccccc45)n3)C2)cc1 | -19.5% (inactive) | – |
| COc1cccc(CNc2ccc(S(=O)(=O)Nc3cccs3)cc2)c1O | -9.49% [at 29.8 µM] (inactive) | – |
| O=C1CCCC2=C1[C@@]1(CCC(c3ccccc3)C1)N=C(Nc1nc3ccccc3o1)N2 (stereo partly specified) | – | inactive |
| COc1cc(NC(=O)c2cc3ccc4cccnc4c3[nH]2)cc(OC)c1OC | -10.6% (inactive) | – |
| Cc1ccc(N2CCN(C(=S)Nc3cc(C)ccn3)CC2)cc1 | – | 79.4 µM (active) |
| Cc1ccc(CNc2ccc(N3CCCCC3)cc2)cc1 | -28.2% (inactive) | – |
